CRFR2-BP antag: blocks CRF-induced signaling of the CRF-BP/CRF-R2 complex. actives 0.59% (n = 350,000). HEK293 CRF-R2/CRF-BP, CRF-induced calcium fluorescence. AID 588475. inhibition, % at 11.8 µM;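 active means inhibition of the ligand-induced calcium signal above about 50% at the single tested concentration, limit read from the data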
Myeloid diff MLP: myeloid differentiation induction; ER-HoxA9 myeloid progenitors, lysozyme-GFP differentiation, flow cytometry; AID 624256; actives 1% (n = 360,000); calls only at 10 µM;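 active means normalized GFP-positive differentiation at or above the plate's own cutoff, the solvent-only control mean plus 3 SD; inconclusive means no clear call, values can overlap the other calls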;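 further: cells exposed to compound for four days before flow analysis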
CRFBP-R2 agonist: CRF-BP/CRF-R2 complex agonism; HEK293 CRF-R2/CRF-BP, calcium dye fluorescence (FLIPR); percent of saturating CRF peptide response; activation, % at 13.2 µM; actives 0.46% (n = 350,000); AID 588473;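 active means activation of at least 50%, plus an integration ratio under a set limit after plate pattern correction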;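 further: plate controls were neutral control wells without compound for no effect and CRF at EC100 for full effect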
IDE cell activ: boosts human insulin-degrading enzyme activity in HEK cells; P14735; FAbeta-B cleavage, fluorescence polarization; 0% vehicle, 100% cell-free pure enzyme wells; activation, % at 5.96 µM; actives 0.073% (n = 340,000);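 active means activation above the mean of all tested compounds plus 3 SD, set per screening campaign, cut at about 17% in these data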
TPT1 inhibitor: C. albicans TPT1 enzyme inhibition; recombinant caTPT1, FP RNA substrate dephosphorylation; inhibition, % at 5 µM; actives 0.81% (n = 300,000);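 active means inhibition above the mean of all tested compounds plus 3 SD, set per screening campaign, cut at about 24% in these data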;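 further: plate controls were DMSO alone for no effect and ferristatin control at 100 nM for full effect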
IDE inh: cellular human IDE inhibition; inhibition, % at 5.59 µM; actives 0.41% (n = 320,000); HEK cells, FAbetaB cleavage, fluorescence polarization; P14735;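 active means percent inhibition above the average of all tested compounds plus 3 SD, set per screening campaign, cut at about 16% in these data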;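 further: IDE supplied by intact live HEK cells; FP after avidin binding of uncleaved biotin substrate so inhibition keeps polarization high; 0% = DMSO wells and 100% = 60 µM reference IDE inhibitor Ii1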
* = called active by the depositor; i = inactive; ? = inconclusive; . = no result given; + = active, no number. Only some compounds are listed: those with a hit (about 2.6% of all), similar ones and a draw of the others.

SMILES	CRFR2-BP antag	Myeloid diff MLP	CRFBP-R2 agonist	IDE cell activ	TPT1 inhibitor	IDE inh
O=C(Nc1ccncc1)c1cccc(S(=O)(=O)N2CCc3ccccc32)c1	10	+	0	9	1	3
COc1ccc(-c2nnc(C3CCN(S(=O)(=O)c4ccccc4)CC3)o2)cc1	17	i	-2	6	2	-1
COc1ccc(C(=O)Nc2ccc(N3CCCC3)cc2)cc1	-7	+	4	-5	9	5
CC(C)(C)c1ccc(S(=O)(=O)N2CCN(C(=O)C3=COCCO3)CC2)cc1	0	i	1	4	.	-1
c1ccc(COc2ccc(-c3cc4nc(NCCN5CCOCC5)ccn4n3)cc2)cc1	.	i	.	.	.	.
O=C(CN1C(=O)c2ccccc2S1(=O)=O)Nc1cccc(S(=O)(=O)N2CCCCC2)c1	-4	i	0	3	.	0
C=CCN1C(=O)c2ccc(C(=O)OCC(=O)N(CC)C3CCS(=O)(=O)C3)cc2C1=O (centres undefined)	3	i	-1	22*	.	-3
CS(=O)(=O)c1ccc(-c2sc3ccccc3c2C(=O)NCCCN2CCOCC2)cc1	-13	i	4	1	.	3
N#CC(C#N)=C(Nc1ccc(F)cc1)SCc1cccc(Br)c1	69*	i	42	4	-2	5
COC(=O)[C@@]12CCCN1[C@H](c1ccc(-c3ccc(Cl)c(Cl)c3)cc1)[C@H]1C(=O)N(C)C(=O)[C@H]12	38	i	1	-3	0	4
Cn1c(N2CCN(C(c3ccccc3)c3ccccc3)CC2)nc2c1c(=O)[nH]c(=O)n2C	-51	i	-2	3	0	1
CN1/C(=C/C=C(C#N)C#N)C(C)(C)c2ccccc21	-13	i	6	-3	13	-5
COc1cccc(/C=N/NC(=O)c2c(-c3ccccc3)noc2C)c1O	22	+	-1	6	-6	5
CCOC(=O)CC12CN3CN(C1)CC(CC(=O)OCC)(C3)C2=O	15	+	-1	2	5	-2
O=C(CNC(=O)c1ccc2c(c1)OCO2)N/N=C(Br)/C=C/c1ccccc1	-4	+	-1	-8	21	5
O=C(COC(=O)CNS(=O)(=O)/C=C/c1ccccc1)Nc1cc(S(=O)(=O)N2CCCCC2)ccc1Cl	-7	i	-1	2	-1	2
COc1ccc(-c2nnc(-c3cc4c(ccc5ccccc54)oc3=O)o2)cc1	43	i	29	-2	10	-1
CCCCC[C@@H](C)N1C[C@H](COCc2ccccc2)Oc2cc(N3CCC[C@@H]3COC)ccc2S1(=O)=O	.	i	.	.	.	.
Clc1cccc(CNc2ccn3nc(-c4ccccc4)cc3n2)c1	.	i	.	.	.	.
CNc1nc(Cl)nc(Nc2ccccc2)n1	103*	i	0	3	-4	4
Cc1ccccc1NC(=O)Cc1nc(COC(=O)c2cc([N+](=O)[O-])ccc2NCCO)cs1	61*	i	2	11	2	-5
CC1CCC2(CC1)NC(=O)N(CC(=O)N1CCN(c3ccccc3)CC1)C2=O (centres undefined)	-7	i	0	5	.	-6
Cc1cc2oc(=O)cc(-c3cc4ccccc4o3)c2cc1O	-8	i	1	-2	-4	1
Nc1ccccc1C(=O)N1O[C@@H]2C=C[C@H]1CC2	-1	i	-2	-1	.	.
COc1ccc(OC)c(C(=O)COC(=O)CN2C(=O)NC3(CCCCC3C)C2=O)c1 (centres undefined)	7	i	-1	22*	-1	-2
SMILES	CRFR2-BP antag	Myeloid diff MLP	CRFBP-R2 agonist	IDE cell activ	TPT1 inhibitor	IDE inh
CSc1cccc(N2CC(C(=O)N(Cc3nnc(-c4ccccc4Cl)o3)C3CC3)CC2=O)c1 (centres undefined)	0	+	-1	4	1	-4
CC(C)C[C@H](NC(=O)[C@H](Cc1ccccc1)n1c(=O)[nH]c2ccccc2c1=O)C(=O)N1CCC[C@@H]1C(=O)O	-3	i	4	0	0	0
CC(=O)N/C(=C\c1ccccc1)C(=O)OCC(=O)NC1CCS(=O)(=O)C1 (centres undefined)	1	i	-1	4	.	-5
Cc1ccccc1-n1c(C)cc(/C=C2/C(=N)N3C(c4ccccc4)=CSC3=NC2=O)c1C	-5	i	12	6	9	-3
CCOc1[nH]n(-c2ccc(Cl)cc2)c(=O)c1C=Nc1ccc(OC)cc1	-1	+	-2	1	-5	0
COc1ccnc(CSC(N)=Nc2ccc(F)cc2)c1	86*	i	6	2	1	5
O=C1CSC(c2cccc(F)c2)N1c1ccccc1 (centres undefined)	12	i	0	2	3	-1
COC(=O)c1cc2c(cc1NC(=O)CSCCc1ccccn1)OCO2	3	+	0	-2	-15	2
CCCCCC/C(=N/O)c1ccccn1	59*	i	-1	6	-3	0
CCN(CC(=O)Nc1cccc(F)c1)CC(=O)Nc1ccccc1OC	-1	i	0	-3	1	-1
COc1ccccc1C(=O)Nc1sc2c(c1C(N)=O)CCCC2	18	i	-1	-5	3	-2
Cc1[nH]c2ccccc2c1C(=O)NS(=O)(=O)Nc1ccc(F)cc1	21	+	-1	-1	1	3
C/C(=C\C(=O)c1c(O)cc(C)oc1=O)N(C)C	2	i	-1	.	-8	3
CSC1=NC(C)(C)C=C(/C=C/c2ccc(Cl)cc2Cl)N1	-29	+	3	-5	-4	3
CCC(C)C(NC(=O)C1CCC(C)CC1)C(=O)NCc1ccccn1 (centres undefined)	-1	i	-1	4	-3	-4
CCOc1ccc(/C=N/NC(=O)C(C)N(c2ccc(OC)cc2)S(C)(=O)=O)cc1OCC (centres undefined)	55*	i	0	4	1	-3
CCOC(=O)C1=C(C)N=c2s/c(=C/c3ccc(OCC(=O)O)cc3)c(=O)n2C1c1ccc(F)cc1 (centres undefined)	-5	+	3	-2	0	12
COc1ccc(N=C2NC(=O)S/C2=C\c2ccc(N(C)C)cc2)cc1	-155	i	98*	-25	7	30*
NC(=O)c1ccc(N=Nc2c(-c3ccccc3)[nH]n(-c3ccccc3)c2=O)cc1	.	.	.	.	1	8
O=C(NCCO)C(=O)Nc1cc2c3c(c1)CCC(=O)N3CCC2	1	i	0	-3	2	13
O=C(Cn1cnc2ccccc2c1=O)c1ccc(OC(F)F)cc1	2	?	0	10	-3	-6
O=C(CNc1cccc([N+](=O)[O-])c1)N/N=C/c1ccc([N+](=O)[O-])o1	15	+	0	7	-1	3
Brc1ccccc1-c1nnc(CSc2nnnn2-c2ccccc2)o1	111*	i	0	4	6	1

Assay outcomes (PubChem)
